Hsp90 inh – displaces geldanamycin probe from tumor Hsp90 | P07900 | NCI-N417 lysate Hsp90, Cy3B-geldanamycin FP displacement | inhibition, % at 30 µM | hit rate 0.35% among 64,000;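 active = inhibition above 50%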
TNAP act mid DEA – human TNAP activation, intermediate phosphate acceptor; P05186; 64,000 tested, under 10 active; AID 813; activation factor at 20 µM; purified TNAP, CDP-star luminescence, 100 mM DEA, 30 min; active compounds read high; scale: 0 levamisole-inhibited, 1 vehicle-only enzyme;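 active = activation factor of at least 2 at 20 µM, relative to controls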
Target sequence (P05186 whole entry, looked up): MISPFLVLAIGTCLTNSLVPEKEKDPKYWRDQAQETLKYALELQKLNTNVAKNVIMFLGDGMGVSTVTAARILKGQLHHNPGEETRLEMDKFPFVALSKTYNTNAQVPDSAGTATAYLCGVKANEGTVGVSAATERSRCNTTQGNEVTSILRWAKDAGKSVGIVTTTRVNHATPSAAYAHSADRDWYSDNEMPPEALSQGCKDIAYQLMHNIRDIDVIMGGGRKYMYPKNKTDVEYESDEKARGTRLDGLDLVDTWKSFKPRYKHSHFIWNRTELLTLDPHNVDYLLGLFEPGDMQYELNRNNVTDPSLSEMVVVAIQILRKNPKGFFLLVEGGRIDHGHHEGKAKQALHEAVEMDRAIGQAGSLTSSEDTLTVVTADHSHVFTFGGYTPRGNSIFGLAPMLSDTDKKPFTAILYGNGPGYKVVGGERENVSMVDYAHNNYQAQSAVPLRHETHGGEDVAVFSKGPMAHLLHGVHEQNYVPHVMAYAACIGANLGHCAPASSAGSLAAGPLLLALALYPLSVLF
BAP1 inh – inhibitors of human BAP1 deubiquitinase. Q92560. recombinant BAP1, Ub-AMC hydrolysis fluorescence kinetic; active compounds read low. activity remaining (% of control), % at 20 µM. hit rate 0.48% among 72,000. AID 436;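 active = activity remaining at or below 50% of control, provided the compound also passes the data quality filters; inactive = the rest, including low values that fail the filters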
S1P1 ag-PAM – activates or potentiates agonism at human S1P1 receptor. hit rate 0.57% among 56,000. P21453. S1P1 CRE-bla cells, forskolin, beta-lactamase FRET, potentiator mode; S1P1 agonist co-added at EC20, 2 nM; 100% = saturating reference agonist, 0% = basal. activation, % at 9.5 µM;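 active = activation above a cutoff set at the mean activation of all tested compounds plus 3 SD, cut at about 54% in these data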;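 also: forskolin at 4 µM as EC80 and the EC20 agonist is SEW2871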
Her2 expr inh – Her2 kinase expression inhibition. AID 645. HER2 level % of control, % at 10 µM. hit rate 0.69% among 65,000. P04626. SKBR-3 HER2 protein level, AlphaScreen, 18-24 h; active compounds read low;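 active = HER2 level under 5% of the carrier-only control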;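 also: lower value means stronger loss of Her2 protein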
SK-BR-3 tox 24h – SK-BR-3 proliferation inhibitors | AID 847 | SK-BR-3 viability, CellTiter-Glo ATP luminescence, 24 h; active compounds read low | viability, % at 10 µM | hit rate 0.47% among 41,000;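 active = viability at or below the median of all test compounds minus 3 SD, in both replicates if run twice, cut at about 45% in these data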
A number is an active result; i = inactive; nt = no result shown. A selection: hits, their analogues and other compounds. The true share with any hit is near 1.9%.

SMILES | Hsp90 inh | TNAP act mid DEA | BAP1 inh | S1P1 ag-PAM | Her2 expr inh | SK-BR-3 tox 24h
CC(C)CC(OC(=O)c1cccs1)C(=O)NCc1cccs1 (stereo unspecified) | i | i | i | i | i | i
CC(=O)Oc1ccc(N2C(=O)C3C(C2=O)C2(C)C=CC3(C)O2)cc1 (stereo unspecified) | i | i | i | 134.7 | i | i
Cc1nc(Cc2nnc(SCc3nc(N)nc(Nc4ccccc4C)n3)o2)cs1 | nt | i | nt | nt | i | 36.0
Cc1cc(C)c2nc(Nc3nc(C)cc(=O)[nH]3)nc(C)c2c1 | i | i | i | i | 0.2 | nt
O=C(O)C(Cc1ccccc1)c1ccccc1 (stereo unspecified) | nt | nt | i | nt | nt | nt
CCn1cnc2cc(NCc3ccc(C)cc3)ccc21 | i | i | i | i | i | i
c1ccc(-c2nnc3sc(-c4ccncc4)nn23)cc1 | i | i | i | i | i | i
COc1cc(NCCCC(C)N)c2ncccc2c1 (stereo unspecified) | 96.7 | i | i | i | i | 23.2
O=C(Nc1cccc(OC(F)(F)F)c1)c1ccc(Br)o1 | i | 2.3 | i | i | i | i
CCSCCOC(=O)C1=C(C)NC(=O)NC1c1ccc2c(c1)OCO2 (stereo unspecified) | i | i | i | i | i | nt
CC(C)Cn1c(N)c(C(=O)COC(=O)c2ccc3c(c2)OCCO3)c(=O)n(C)c1=O | i | i | i | i | i | nt
C=CCNC(=O)CN(c1cccc(Br)c1)S(C)(=O)=O | 87.6 | i | i | i | i | nt
CCOC(=O)C1=C(C)Nc2nnnn2C1c1cc(OC)ccc1OC (stereo unspecified) | nt | nt | i | nt | nt | nt
COc1cc(NS(=O)(=O)c2ccc(C)cc2)c2ncccc2c1 | i | i | i | nt | -5.2 | i
C/C(N)=C(/C#N)C(=O)CSc1nnc(SCc2ccc(Cl)cc2)s1 | i | i | i | 60.0 | i | nt
O=C(NCCOc1ccccc1)c1n[nH]c(=O)c2ccccc12 | i | i | i | i | i | i
CCN1CCN(C(=O)c2ccc3c(=O)n(C4CCCC4)c(=S)[nH]c3c2)CC1 | i | i | i | i | i | nt
Cc1ccc(CNC(=O)c2cc3c(-c4ccc(Cl)cc4)nn(C)c3s2)o1 | i | i | i | i | -17 | nt
Cc1ccc(C(=O)Nc2nc(COc3ccccc3)cs2)s1 | i | i | nt | 97.8 | i | nt
CC(OC(=O)c1cccs1)C(=O)NCc1cccs1 (stereo unspecified) | 92 | i | i | i | i | i
Cc1oc2cc3c(C(=O)N4CCCCC4)c(C)oc3cc2c1C(=O)N1CCCCC1 | i | i | i | i | i | i
COc1ccc(-c2csc(=Nc3ccccc3)n2CCO)cc1 | i | i | i | nt | i | nt
CS(=O)(=O)c1ccc(Cl)c(NC(=O)COC(=O)CNC(=O)c2ccc(Br)o2)c1 | i | i | i | i | -21.9 | nt
Cc1c(-c2cccs2)[n+](=O)c2c(n1[O-])CCCC2 | i | i | i | i | -30.7 | i
Nc1nc2c(s1)CCc1c-2cnn1-c1ccccc1 | 93.0 | i | i | i | i | i
SMILES | Hsp90 inh | TNAP act mid DEA | BAP1 inh | S1P1 ag-PAM | Her2 expr inh | SK-BR-3 tox 24h
Cc1cccc(Nc2ncnc3nc[nH]c23)c1 | i | i | i | i | i | nt
O=C(Nc1ccc(OC(F)F)c(Cl)c1)Nc1ccc2c(c1)OCO2 | i | i | i | 59.1 | i | i
O=C(Nc1ccc(N2CCCC2)c(Cl)c1)c1ccc(Br)o1 | i | i | i | 96.6 | i | i
Cc1ccccc1-c1nc(CN2CCC(C(=O)NCCC3=CCCCC3)CC2)c(C)o1 | i | i | i | i | -16 | nt
O=C(CN1CCOCC1)N1CCc2ccccc2C(c2ccccc2)C1 (stereo unspecified) | i | i | i | i | i | i
CCn1c(NCc2c[nH]c3ccccc23)nc2ccccc21 | i | nt | i | i | i | i
O=C1C(=O)N(CCO)C(c2ccccc2F)/C1=C(\O)c1ccc(Br)cc1 (stereo unspecified) | nt | nt | i | nt | nt | nt
CCCN(CC(=O)c1cc(C)n(C)c1C)S(=O)(=O)c1cccc(C(F)(F)F)c1 | i | i | i | i | i | nt
CCCC(=O)N1CCN(c2ccc(NC(=O)c3cc4ccccc4o3)cc2Cl)CC1 | i | i | nt | 65.5 | -9.9 | 6.2
COc1ccc(N=c2scc(-c3ccc(S(=O)(=O)N4CCOCC4)cc3)n2CCCO)cc1 | i | i | i | 101.3 | i | nt
CCN(CCNC(=O)C1CCN(Cc2nc(-c3cccc(Cl)c3)oc2C)CC1)c1ccccc1 | i | i | i | i | -13 | nt
CCOc1ccc(OCC)c(NC(=O)CNS(=O)(=O)c2cccs2)c1 | nt | i | nt | nt | i | i
CCSCCOC(=O)C1=C(C)NC(=O)NC1c1ccccc1 (stereo unspecified) | 87.8 | i | i | i | i | nt
CCc1ccc(-c2nc(CN3CCC(C(=O)NCCN(CC)c4ccccc4)CC3)c(C)o2)cc1 | i | i | i | i | -13 | nt
COc1ccc(-c2cnn(-c3ccccc3)c2N)cc1OC | i | i | i | i | i | nt
CN(CC(=O)Nc1ccccc1Cl)C(=O)COC(=O)CNC(=O)c1ccc(Br)o1 | i | i | i | i | i | nt
CCCCC(C(=O)O)C(C)CC(=O)Nc1cccc(C(=O)O)c1 (stereo unspecified) | i | i | i | i | -22 | i
Cn1c(Cl)nc2ccccc21 | i | i | i | i | i | i
CCOC(=O)c1c[nH]c2ccc(I)cc2c1=O | nt | nt | i | nt | nt | nt
COC(=O)c1ccccc1NC(=O)CN1CCN(C23CC4CC(CC(C4)C2)C3)CC1 | i | i | i | i | i | 41.5
COc1cc(Br)c(S(=O)(=O)Nc2c(C)n(C)n(-c3ccccc3)c2=O)cc1OC | i | i | i | nt | i | i
CCN(CCNC(=O)C1CCN(Cc2nc(-c3ccc(Cl)cc3)oc2C)CC1)c1ccccc1 | i | i | i | i | -17 | nt
CCN(CCNC(=O)C1CCCN(Cc2nc(-c3ccc(OC)cc3)oc2C)C1)c1ccccc1 (stereo unspecified) | i | i | i | i | i | nt
Cc1oc2c(O)c(O)ccc2c(=O)c1-c1ccccc1 | 70.0 | i | i | i | i | nt
COc1ccc(-c2cc(C)[nH]c(=S)n2)cc1 | nt | nt | i | nt | nt | nt
SMILES | Hsp90 inh | TNAP act mid DEA | BAP1 inh | S1P1 ag-PAM | Her2 expr inh | SK-BR-3 tox 24h
Cc1noc(C(=O)Nc2ccc3c(c2)OCO3)c1Cl | 60 | i | i | i | i | nt
CCCCCn1c(CN2CCCCC2C)nc2c1c(=O)n(C)c(=O)n2C (stereo unspecified) | i | i | i | i | i | i
CCC(=O)N1CCN(c2ccc(NC(=O)c3cc4ccccc4o3)cc2Cl)CC1 | i | i | i | nt | i | i
C=CCN1CCc2c(cc(O)c(O)c2Br)[C@@H](c2ccccc2)C1 | 81 | nt | i | nt | nt | nt
CC(=O)Nc1nc(COc2ccccc2)cs1 | i | i | i | nt | i | i
c1cncc(-c2nnc(-c3cccnc3)nn2)c1 | i | i | i | i | i | 35.3
